Data as given in PubChem BioAssay AID624330 (Southern Research Specialized Biocontainment Screening …, 2012).
Out of some 340,000 compounds screened, about 2,100 (0.62%) were called active.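 How the source made its calls: active means first-screen hits whose inhibition reached a set limit at any dose in the follow-up dose series; inconclusive means inhibition above the set first-screen limit but never retested; inactive means the rest.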 The list is a sample of the results. Entries with a potency or affinity are not part of this list.

target: Rac GTPase-activating protein 1 (Homo sapiens) (UniProt Q9H0H5); experiment: MgcRacGAP GTPase-activating activity inhibitors, confirmation, biochemical, ADP Hunter fluorescence, primary and confirmatory (AID 624330); conditions: MgcRacGAP-stimulated Rac1 GTP hydrolysis, at 30 µM, stronger effect = higher value, GST-tagged Rac1 F28L mutant substrate;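 further: fluorescence reports GDP produced by GAP-driven GTP hydrolysis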
Sequence (Q9H0H5 whole entry, looked up): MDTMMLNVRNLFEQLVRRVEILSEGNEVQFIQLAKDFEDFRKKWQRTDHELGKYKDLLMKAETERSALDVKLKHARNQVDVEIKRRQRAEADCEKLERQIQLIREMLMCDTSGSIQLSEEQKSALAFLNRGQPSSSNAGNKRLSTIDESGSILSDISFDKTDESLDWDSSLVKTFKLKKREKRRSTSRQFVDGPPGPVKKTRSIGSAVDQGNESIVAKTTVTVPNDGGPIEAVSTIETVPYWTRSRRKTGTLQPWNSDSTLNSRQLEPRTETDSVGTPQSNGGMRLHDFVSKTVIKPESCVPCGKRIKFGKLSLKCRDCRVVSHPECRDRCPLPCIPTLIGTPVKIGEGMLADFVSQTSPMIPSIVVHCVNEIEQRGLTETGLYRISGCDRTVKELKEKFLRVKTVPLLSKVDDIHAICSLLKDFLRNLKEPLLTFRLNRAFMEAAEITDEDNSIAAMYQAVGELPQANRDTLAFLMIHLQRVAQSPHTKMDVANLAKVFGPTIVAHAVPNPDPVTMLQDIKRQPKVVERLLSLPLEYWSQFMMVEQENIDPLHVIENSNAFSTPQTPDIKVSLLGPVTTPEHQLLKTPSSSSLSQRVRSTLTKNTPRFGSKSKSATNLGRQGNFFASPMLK

inhibition, inactive:
CC(NCC(c1ccco1)N1CCCCC1)C(=O)NC1CCCC1 (stereo not drawn) 6.01%
Cc1[nH]ccc(=O)c1OCc1ccc(Cl)cc1 8.17%
CCCSc1nnc2c(n1)OC(c1cccn1C)N(C(C)=O)c1ccccc1-2 (stereo not drawn) 7.61%
Cc1cccc(NC(=O)Nc2cnccn2)c1C 7.34%
COc1cc(C(=O)NC2CCCC2)c(Br)c(OC)c1OC 11.2%
Cc1ccc(C(CNS(=O)(=O)c2ccc(F)cc2)N2CCN(C)CC2)cc1 (stereo not drawn) 3.73%
C#CCOCCOCCOCCNc1nc(N2CCN(C(=O)[C@H]([C@@H](C)O)n3cc(CCCCN)nn3)CC2)nc(N2CCN(C(=O)[C@H](C)n3cc(CCCN=C(N)N)nn3)CC2)n1 6.19%
CCOc1ncccc1C(=O)OCC(=O)c1ccc(OC)c(OC)c1 2%
COc1cccc(CN2CCC(N(CCc3ccccc3)Cc3ccccc3)CC2)c1OC 22.3%
CCCN1CCC(N(CCc2ccccc2)Cc2ccccc2)CC1 -10%
CSc1nnc(-c2ccc(S(=O)(=O)N3CCCCC3)cc2)o1 1%
CCC(C)c1ccccc1NC(=O)C(C)OC(=O)c1ccco1 (stereo not drawn) 1.05%
O=c1c(Cc2c(F)cccc2Cl)c(O)ccn1CC1CCCO1 (stereo not drawn) -2.7%
CCOC(=O)CCc1c(C)nc2cc(-c3ccc(Cl)cc3)[nH]n2c1=O -6.3%
O=C(CCNC(=O)c1ccco1)Nc1ccc(SC(F)F)cc1 -1.92%
COc1ccc(N2CCN(C(=O)CSc3nnc(C4CC4)n3C3CC3)CC2)cc1 24.3%
COc1ccc(N2CCN(C(=O)CSc3nnnn3C3CC3)CC2)cc1 16.6%
O=C(CSc1nnnn1C1CC1)N1CCN(c2cccc(Cl)c2)CC1 6.11%
Cc1nnc(SCC(=O)N2CCN(c3ccccc3)CC2)n1C1CC1 5.61%
C[C@@H]1[C@H]2CCCC[C@H]2CN(C(=O)OC(C)(C)C)[C@@H]1CC(=O)c1ccccc1 12.5%
COc1ccc(CN2CCS(=O)(=O)CC2)cc1OC -1.72%
CCOC(=O)C1CCCN(S(=O)(=O)c2ccc(Cl)nc2)C1 (stereo not drawn) 0.62%
CCC(=O)c1ccccc1OCCN1C(=O)NC(C)(C)C1=O 3.57%
Cc1ccccc1CNCc1ccc2c(c1)OCO2 25.3%
Cc1ccc(CNCc2ccccc2Cl)cc1 3.27%
Clc1ccccc1CNCc1ccncc1 -5.2%
Fc1ccccc1CNCc1ccc2c(c1)OCO2 6.19%
CC1=C(C(=O)NC(C)CCc2ccccc2)C2(CCC(C)CC2)OC1=O (stereo not drawn) 9.85%
O=C(C[n+]1cccc(/C=N/O)c1)N(Cc1ccccc1)Cc1ccccc1 2.39%
COc1ccc(CCNC(=O)CSc2n[nH]c(N)n2)cc1 9.27%
Cc1csc(=O)n1CCC(=O)OCC(=O)Nc1ccc(S(N)(=O)=O)cc1 6.26%
O=C(CCN1C(=O)[C@@H]2Cc3ccccc3CN2C1=O)NCc1ccccc1Cl 13.7%
CCOc1ccc(S(=O)(=O)N2CCCC(C(=O)Nc3ccccc3)C2)cc1 (stereo not drawn) 4.61%
CCN(CC)S(=O)(=O)c1ccc(NC(=O)COC(=O)CCc2cc(OC)c(OC)c(OC)c2)cc1 1.83%
COc1ccccc1/C=C(/C(=O)OCC(=O)Nc1ccccc1C)c1ccccc1 8.5%
COc1cc(CC(=O)OCC(=O)Nc2ccc3c(c2)OCO3)cc(OC)c1OC 12.4%
CCc1ccc(NC(=O)COC(=O)/C(=C/c2ccccc2OC)c2ccccc2)cc1 -0.32%
COc1cc(CC(=O)OCC(=O)Nc2ccc([N+](=O)[O-])cc2)cc(OC)c1OC 13.3%
CCN(c1ccc(NC(=O)COC(=O)CCc2cc(OC)c(OC)c(OC)c2)cc1)C(C)C 14.8%
COc1ccc(NC(C)=O)cc1C 16.4%
COCc1cc(C)n(CC(=O)Nc2ccc(N3CCOCC3)cc2)c(=O)c1C#N 1.03%
Nc1c(C(=O)c2cccs2)oc2ccccc12 6.17%
Cc1ccc(C(=O)OCc2nnc(-c3ccccc3)o2)o1 6.62%
COCCCn1c(=S)[nH]c2c(sc3ccccc32)c1=O 21%
O=c1c2ccccc2[nH]c(=S)n1CCCN1CCOCC1 4.66%
CCN(CC)S(=O)(=O)c1cc(C(=O)OCC(=O)Nc2ccc(-c3nc4ccc(C)cc4s3)cc2)ccc1F 4.33%
COc1ccc2c(c1)-c1nc(NC(=O)c3ccco3)sc1CC2 8.71%
CC(=O)Nc1nc2c(s1)CCc1ccccc1-2 8.9%
Nc1nc2c(s1)COc1ccccc1-2 4.85%
COc1ccc2c(c1)-c1nc(NC(=O)c3cccs3)sc1CC2 8.83%
CCC(=O)N1CCN(c2ccc(NC(=O)COc3ccc(CC)cc3)cc2)CC1 3.4%
O=S(=O)(c1ccc(NCc2ccccc2)cc1)N1CCOCC1 5.28%
Cc1ccc(CNc2ccc(N3CCOCC3)c(C(=O)O)c2)s1 6.12%
CCc1ccc(N2CCN(C(=O)N3CCOCC3)CC2)cc1 7.01%
CC(=O)N1CCN(c2ccc(NCc3ccc(C)s3)cc2)CC1 30.4%
CC(=O)N1CCN(c2ccc(NC(=O)c3ccc(Cl)cc3)cc2)CC1 4.31%
c1cc(CNc2ccc(N3CCOCC3)cc2)ccn1 13.9%
CC(=O)c1ccc(N2CCN(C(=O)Nc3ccc(C(C)C)cc3)CC2)cc1 6.75%
Cc1cc(=O)[nH]c(NN=C2C3CC4CC(C3)CC2C4)n1 -3.7%
CS(=O)(=O)NNC(=O)C1Cc2c(ccc3ccccc23)O1 (stereo not drawn) 8.23%
CC1CCCC(C)N1CCNC(=O)Nc1ccc(Cl)cc1 (stereo not drawn) 6.73%
COc1ccc(NC(=O)C2CCN(C(=O)[C@@H]3Cc4ccccc4CN3)CC2)cc1 -3.28%
O=C(OCc1ccccc1)/C(=C/c1cccc2ccccc12)NC(=O)c1ccccc1 4.32%
N#CC1=C(c2ccc(-c3ccccc3)cc2)COC1=O 7.38%
CC(=O)N1CCN(c2ccc(NC(=O)c3ccc(F)cc3)cc2)CC1 13.2%
CC(=O)N1CCN(c2ccc(NC(=O)c3ccccc3)cc2)CC1 11.9%
CC(C)c1ccc(S(=O)(=O)Nc2ccc(N3CCOCC3)cc2)cc1 8.59%
CCc1ccc(NC(=O)N2CCN(c3ccc(F)cc3)CC2)cc1 2.99%
CCc1ccc(NC2CC(=O)N(c3ccc(OC)cc3OC)C2=O)cc1 (stereo not drawn) 4.67%
CC(=O)N1CCN(c2ccc(NC(=O)C(c3ccccc3)c3ccccc3)cc2)CC1 3.06%
COc1cccc(N2C(=O)CC(Nc3ccc(N4CCOCC4)cc3)C2=O)c1 (stereo not drawn) 20.1%
CC(C)c1ccc(C(=O)Nc2ccc(N3CCOCC3)cc2)cc1 7.63%
O=C(CSc1nnc(-c2cccnc2)o1)Nc1ccc(F)cc1 13.2%
Clc1nc(-c2ccccc2)c2ccccc2n1 10.5%
CC(=O)c1cc(Cc2csc(C(C)=O)c2)cs1 1.28%
CN(C(=O)COC(=O)c1cccs1)c1c(N)n(Cc2ccccc2)c(=O)[nH]c1=O 4.09%
Cc1cc(=O)oc2c3c(cc(OCC(=O)NC(Cc4ccc(Cl)cc4)C(=O)O)c12)OC(C)(C)CC3 (stereo not drawn) 6.3%
O=C(NCc1ccccc1)NC(=O)c1ccncc1 8.08%
O=C1NC(=S)NC1Cc1ccc(O)cc1 (stereo not drawn) 7.3%
CCn1ccnc1CN1CCCCC1C(=O)Nc1ccc(Oc2cccnc2)cc1 (stereo not drawn) 10.9%
Cc1cccc(CNc2ccc(S(=O)(=O)N3CCCCC3)cc2)c1 2.94%
O=C(O)c1ccc(NCc2cccs2)cc1 -0.42%
O=C1CC(Nc2ccc(N3CCOCC3)cc2)C(=O)N1CCc1ccccc1 (stereo not drawn) 14.7%
CC(=O)Nc1ccc(NCc2cccs2)cc1 31.6%
CC(=O)N1CCN(c2ccc(NC(=O)c3cccc(C)c3)cc2)CC1 -9.43%
O=C1CC(Nc2ccccc2)C(=O)N1Cc1ccccc1 (stereo not drawn) 7.76%
CC1CCN(Cc2cc(=O)oc3ccc(C(C)C)cc23)CC1 5.26%
O=S(=O)(N/N=C1\CC(c2ccccc2)Oc2ccccc21)c1ccccc1 (stereo not drawn) -7.41%
Fc1ccc(CNC2CCN(Cc3ccccc3)CC2)cc1 -1.76%
COc1ccccc1CNC1CCN(Cc2ccccc2)CC1 -3.78%
Cc1cc(-c2ccccc2)nc(N/N=C/c2cccnc2)n1 3.86%
Cc1cc(-c2ccccc2)nc(N/N=C/c2ccccc2)n1 4.11%
Cc1cc(-c2ccccc2)nc(N/N=C/c2ccccc2F)n1 2.38%
COc1ccc(/C=N/Nc2nc(C)cc(-c3ccccc3)n2)cc1OC 11.1%
C/C(=N\Nc1nc2ccccc2nc1C)c1ccccc1O -0.02%
COc1ccc(O)c(/C=N/Nc2nc(C)cc(-c3ccccc3)n2)c1 3.11%
Cc1cc(-c2ccccc2)nc(N/N=C/c2ccc([N+](=O)[O-])cc2)n1 6.88%
Oc1ccc(/C=N/Nc2ccccc2)cc1 12.9%
